Source: PubChem BioAssay
Rows were chosen to be rich in hits. Some 11% of all compounds tested hit in one or more screens of this group.
HCV inh: HCV inhibition | Huh7.5.1 HCVcc-Cre infection, luciferase reporter, 44 h | AID 651820 | Potency, µM (series often up to 41.8 µM), inactives show at the top dose activity change, negative = inhibition, hits mostly inhibitors | hit rate 3.4% among 340,000
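Whole-lifecycle infectious HCVcc-Cre system; cells 1,000/well, compound then virus (~0.5 moi) added 4 h after plating, 44 h culture. Luciferase read 15 sec following 15 min substrate incubation, room temp.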
AMA1-RON2 inh: disrupts binding of P. falciparum AMA1 to RON2; AlphaScreen AMA1-biotinylated RON2 peptide binding; hit rate 0.2% among 360,000; Potency, µM (titrated, usually from 58.2 µM), for inactives: top-dose activity change, negative = inhibition, most hits filed as inhibitors;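 also: 0% = vehicle wells and -100% = peptide control; nearly all actives have a fitted effect of over 45% in size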
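AMA1 (3D7) with his tag at 25 nM final met compounds first, then biotinylated RON2 peptide at 25 nM; detection used donor plus acceptor beads, 10 µg/mL apiece, read by AlphaScreen after 30 min at room temperature.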
AmpC no deterg: blocks E. coli AmpC beta-lactamase in detergent-free assay; P00811; AmpC nitrocefin hydrolysis, absorbance 480 nm, 0.0001% Triton; Potency, µM (series often up to 57.1 µM), for the others: at the highest dose activity change, negative = inhibition, usual class: inhibitors; hit rate 0.52% among 330,000; AID 485341;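 also: plate controls were no compound for no effect and no enzyme for full effect; nearly all actives have a fitted effect of over 20% in size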
Target sequence (P00811 whole entry, looked up): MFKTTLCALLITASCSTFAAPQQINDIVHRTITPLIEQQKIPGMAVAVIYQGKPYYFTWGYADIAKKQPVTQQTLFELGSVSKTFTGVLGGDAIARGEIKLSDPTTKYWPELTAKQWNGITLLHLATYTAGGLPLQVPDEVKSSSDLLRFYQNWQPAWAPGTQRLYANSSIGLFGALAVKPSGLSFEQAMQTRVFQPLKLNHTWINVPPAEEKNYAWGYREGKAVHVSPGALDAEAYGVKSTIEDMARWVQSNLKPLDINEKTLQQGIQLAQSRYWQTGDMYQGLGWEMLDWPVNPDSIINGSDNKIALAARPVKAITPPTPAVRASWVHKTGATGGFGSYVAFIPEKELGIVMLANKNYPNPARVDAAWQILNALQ
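20 mM phosphate pH 7.0 + 0.01% (detergent screen) or 0.0001% Triton X-100; 5.3 nM AmpC reagent; cpd preinc 15 min RT; nitrocefin (800 uM stock) to start; A480 q20 s × 4 min; Activity was normalised to no-enzyme and no-compound control wells.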
Pf growth 48h: inhibits P. falciparum growth in the first generation, 48 h; P. falciparum luciferase growth in erythrocytes, 48 h; Potency, µM (highest dose often 28.7 µM), for inactives: top-dose activity change, negative = inhibition, most hits filed as inhibitors; hit rate 5.9% among 310,000; AID 504832
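Here the parasites carry a stable luciferase gene and grow inside erythrocytes in Albumax-based RPMI medium with compound for one erythrocytic cycle. Activity is scored as loss of luminescent signal.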
AmpC detergent: blocks E. coli AmpC beta-lactamase in detergent assay; hit rate 0.041% among 370,000; AmpC hydrolysis of nitrocefin, absorbance 480 nm, 0.01% Triton; Potency, µM (top dose mostly 114 µM), without a hit: top-dose activity change, negative = inhibition, hits mostly inhibitors;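 also: 0% = no-compound wells and -100% = no-enzyme wells; nearly all actives have a fitted effect of over 25% in size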
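20 mM phosphate pH 7.0 + 0.01% (detergent screen) or 0.0001% Triton X-100; 5.3 nM AmpC reagent; cpd preinc 15 min RT; nitrocefin (800 uM stock) to start; A480 q20 s × 4 min; Activity was normalised to no-enzyme and no-compound control wells.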
Pf growth 96h: P. falciparum growth inhibition at 96 hours. P. falciparum luciferase reporter growth, 96 h. Potency, µM (doses to about 28.7 µM), for the others: at the top dose activity change, negative = inhibition, hits mostly inhibitors. hit rate 6.9% among 320,000
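96 h incubation, 37 C, 5% CO2, of luciferase-reporter P. falciparum-infected RBCs (2% hematocrit, 0.05% parasitemia final) with test compounds; endpoint luminescence.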
Numbers without * were called inactive; ? = inconclusive; . = no result given; [ ] = remark or other dose. Calls follow the shape of the dose curve; as a rule, active = well fitted curve in the direction sought with a large enough effect; inconclusive = small, poorly fitted or top-dose-only effect, or another doubt; inactive = no such curve, though single readings can be large; an effect the other way counts as inactive or inconclusive. Unless noted, % is scaled to controls: 0 for no effect and ±100 for the full control effect; potency is read from the fitted curve at half-maximal effect.

SMILES	HCV inh	AMA1-RON2 inh	AmpC no deterg	Pf growth 48h	AmpC detergent	Pf growth 96h
COc1ccc(OC)c2sc(N(Cc3cccnc3)C(=O)c3ccc(C(C)=O)cc3)nc12	.	.	.	.	2%	.
O=C(c1ccc(CSc2nc3ccncc3n2Cc2ccccc2F)cc1)N1CCCCC1	.	.	.	.	22%	.
N#C/C(=C\c1cccnc1)C(=O)NC1CCCCC1	12%	17%	-9%	10µM*	0%	?
CCCNC(=O)Cn1c(=O)cc(C)c2c(C)nn(-c3cccc(F)c3)c21	.	.	.	.	2%	.
COc1cc(-c2nc3ccccn3c2N)ccc1O	12%	58%	-21%	1%	-9%	1.7µM*
O=C(Cn1cccc1)N1CCN(C(c2ccccc2)c2ccccc2)CC1	-23%	-12%	31%	?	-10%	56%
CN(C)c1ccc(C(=O)N/N=C/c2ccccn2)cc1	-9%	113%	-17%	-29%	?	9.3µM*
c1ccc2c(c1)CCOC2CNCCCN1CCCCC1 (configuration not stated)	?	17%	-27%	?	2%	12µM*
Cc1ccc(OCC(O)Cn2c(=N)n(CCN3CCCCC3)c3ccccc32)cc1 (configuration not stated)	2.5µM*	-9%	23%	3.7µM*	0%	3%[5.75 µM]
CCOc1ccc(NC(=O)Cc2csc(COc3cccc(C)c3)n2)cc1	.	.	.	.	1%	.
COc1ccccc1CNC(=O)c1cc2cc3ccc(Cl)cc3nc2o1	.	.	.	.	3%	.
COc1cc(NC(=O)CSc2ncc(S(=O)(=O)c3ccc(Br)cc3)c(=O)[nH]2)cc(OC)c1	.	.	.	.	22%	.
Cc1c(Cc2ccccc2)c(=O)oc2cc(OCC(=O)c3ccccc3)ccc12	?	6%	-25%	10%	3%	-28%
CCN(CC)CCN(C(=O)c1ccc(C(=O)c2ccccc2)cc1)c1nc2cc3c(cc2s1)OCO3	-9%	-6%	-11%	-4%	6%	4%
CC1C(=O)N2CCCc3cc(NC(=O)C(=O)NCc4ccc5c(c4)OCO5)cc1c32 (configuration not stated)	?	-1%	5%	8.3µM*	-15%	7.4µM*
N#Cc1ccc2c(c1)C[C@]1(CCCCN3C(=O)c4ccccc4C3=O)Oc3c(c(=O)oc4ccccc34)C2O1	.	.	?	1.7µM*	?	-19%[5.75 µM]
COc1cccc(N2CCN(c3ccc(S(=O)(=O)N4CCN(C)CC4)cc3[N+](=O)[O-])CC2)c1	?	?	282%	.	.	.
CCN(Cc1cc2cc(OC)ccc2[nH]c1=O)C(=O)c1ccncc1	14%	-12%	-4%	9%	?	9.3µM*
CCN(CC)S(=O)(=O)c1ccc2c(c1)nc(CCC(=O)Nc1ccc3c(c1)OCO3)n2CC	-20%	-6%	-8%	?	?	6.6µM*
CC(C)(C)n1nc(-c2ccc(Cl)cc2)c2c(N)ncnc21	16%	-1%	-13%	12µM*	-7%	3.7µM*
O=C(Nc1ccc(NC(=O)c2ccc(Cl)c(S(=O)(=O)N3CCOCC3)c2)cc1)c1ccccc1	?	11%	12%	5%	-8%	-1%
COc1cc2c(cc1OC)CN(c1nc(CN3CCOCC3)nc3sc4c(c13)CCCC4)CC2	?	?	177%	9.3µM*	-11%	1.7µM*
CCN1C(=O)S/C(=C/c2ccc(Sc3nc4ccccc4[nH]3)o2)C1=O	?	-12%	?	-9%	?	9.3µM*
Cc1cccc(C(=O)OC(C)CN2CCOCC2)c1 (configuration not stated)	21%	12%	15%	6%	6%	9.3µM*
O=C(Cc1n[nH]c(=O)c2ccccc12)Nc1cccc(S(=O)(=O)N2CCCCCC2)c1	?	4%	-29%	9.3µM*	-1%	?
SMILES	HCV inh	AMA1-RON2 inh	AmpC no deterg	Pf growth 48h	AmpC detergent	Pf growth 96h
COc1cccc(Nc2ccc(-n3ccnc3)nn2)c1	-27%	-3%	-25%	?	5%	66%
COCCN(CCOC)C(=S)Nc1ccccc1	1.8µM*	9%	-21%[11.4 µM]	0%	6%	38%
CC(=O)NC(Cc1ccc(F)c(F)c1)C(=O)NC1CCN(c2c(Cc3ccccc3)c(C)nc3ncnn23)CC1 (configuration not stated)	-5%	7%	-24%	15%	-6%	15%
N=c1c(C(=O)NCc2ccccc2)cc2c(=O)n3ccccc3nc2n1CCCN1CCOCC1	?	-8%	2%	5.9µM*	?	-14%
CCCS(=O)(=O)n1nc(-c2ccc(OC)cc2OC)cc1N	3%	-3%	-9%	17%	?	?
CCOC(=O)N1CCN(Cc2nc3c(c(=O)n(C)c(=O)n3C)n2Cc2cccc(C)c2)CC1	-3%	-8%	155%	.	?	?
Cc1c(N=C2N=C(NC(=O)c3cccs3)c3ccccc32)c(=O)n(-c2ccccc2)n1C	10µM*	6%	-23%	-23%	-11%	15%
CCCN1C(=O)C2(c3ccccc31)c1c(oc3ccc(F)cc3c1=O)C(=O)N2CCCOC(C)C (configuration not stated)	.	.	.	.	-6%	.
Cc1cccc(CSCc2ccc(C(=O)NCCc3ccccc3)o2)c1	.	.	.	.	0%	.
CC1Cc2cc(S(=O)(=O)N3CCC(C(N)=O)CC3)ccc2N1C(=O)C1CC1 (configuration not stated)	-8%	7%	12%	0%	3%	12µM*
Cc1ccc(NC(=O)C(C)Oc2ccccc2)cc1S(=O)(=O)N1CCCCCC1 (configuration not stated)	?	1%	-37%	6.6µM*	1%	?
COc1ccc(N2CCN(C(=O)CCCn3c(=O)c4cccn4c4cccnc43)CC2)cc1	-27%	-9%	84%	12µM*	1%	43%
CCN(CC)CCCNC(=O)CN1C(=O)CCn2nc(-c3cn(C)c4ccccc34)cc21	.	.	.	.	-1%	.
O=C1CCCN1c1ccc(N2CCCC2=O)cc1	11%	11%	224%	14%	-8%	2.1µM*
O=C1c2ccccc2C(O)(c2ccccc2)N1CCc1ccccc1 (configuration not stated)	?	1%	-5%	?	-14%	?
Cc1nnc2c(N3CCN(c4ccccc4F)CC3)nc3ccc(C(=O)c4ccccc4)cc3n12	.	.	.	.	15%	.
Cc1cc(C)n(CCC(=O)Nc2ccc(Cl)cc2)n1	.	.	.	.	6%	.
COc1ccc2c(c1)[C@H]1[C@H](CO2)[C@H](c2ccccc2)[C@]2(C)C(=O)Nc3ccccc3C(=O)N12	?	-22%	27%	?	-11%	?
